Hits are enriched below; roughly 2.4% of the tested compounds scored in any of these assays.
Pol eta inh-1 = inhibitors of human DNA polymerase eta; Q9Y253; Potency, µM (series often up to 114 µM), without a hit: at the highest dose activity change, negative = inhibition, usual class: inhibitors; 390,000 tested, 1.2% active; recombinant Pol eta, fluorescent DNA replication assay; note: % is set by controls: 0 for no effect and ±100 for the full control effect
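Fluorescent replication assay: 50 nM final substrate added after a 15 min room-temperature compound preincubation with 10 nM enzyme. Signal taken at 0 min and again at 10 min.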
Pol kappa inh-1 = blocks human DNA polymerase kappa activity | Q9UBT6 | purified Pol kappa, fluorescent DNA synthesis assay, 10 min | Potency, µM (highest dose often 107 µM), inactives show top-dose activity, negative = inhibition, usual class: inhibitors | 400,000 tested, 0.53% active | AID 588579; note: % is set by controls: 0 for no effect and ±100 for the full control effect
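Kinetic fluorescence readout at 0 and 10 min followed reaction start with substrate at 50 nM final. Beforehand, enzyme (10 nM Pol kappa) stood 15 min with compound at room temperature; buffer-only wells were negative controls.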
POLI inh = blocks human DNA polymerase iota activity | Potency, µM (titrated, usually from 115 µM), for the others: at the top dose activity, negative = inhibition, usual class: inhibitors | 390,000 tested, 1% active | Pol iota fluorescent replication assay, 10 min | AID 588590
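Pol iota at 10 nM preincubated 15 min with compounds at room temperature; reaction started with fluorescent substrate, 50 nM final. Fluorescence read kinetically at 0 and 10 min; buffer-only wells as negative control.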
GLS inhibitor = glutaminase GLS (human) inhibition. O94925. 410,000 tested, 0.21% active. AID 624170. GLS enzymatic activity, qHTS titration. Potency, µM (doses to about 45.5 µM), inactives show at the top dose activity change, negative = inhibition, usual class: inhibitors; note: % is set by controls: 0 for no effect and ±100 for the full control effect
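hKGA in 45 mM KH2PO4 pH 8.2, 0.02% Tween-20 with pin-transferred compounds; 1 mM L-glutamine (stock) plus glutamate oxidase/HRP/Amplex Red coupling added. Fluorescence read initially and after 30 min at RT.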
Pol beta inh = inhibitors of human DNA polymerase beta | P06746 | Pol beta primer extension/strand displacement, fluorescence kinetic | Potency, µM (titrated, usually from 114 µM), without a hit: at the highest dose activity change, negative = inhibition, usual class: inhibitors | 340,000 tested, 1.3% active; note: % is set by controls: 0 for no effect and ±100 for the full control effect
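Pol beta (10 nM) was preincubated with compound for 15 min at room temperature. The reaction was then started with 50 nM substrate and read immediately and after a further 10 min at room temperature.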
GCN5L2 inh = blocks human GCN5L2 histone acetyltransferase | Q92830 | GCN5L2 HAT assay, ThioGlo1 CoA-SH fluorescence | Potency, µM (titrated, usually from 58.9 µM), without a hit: at the top dose activity change, negative = inhibition, usual class: inhibitors | 390,000 tested, 0.21% active | AID 504327; note: % is set by controls: 0 for no effect and ±100 for the full control effect
Target sequence (Q92830 whole entry, looked up): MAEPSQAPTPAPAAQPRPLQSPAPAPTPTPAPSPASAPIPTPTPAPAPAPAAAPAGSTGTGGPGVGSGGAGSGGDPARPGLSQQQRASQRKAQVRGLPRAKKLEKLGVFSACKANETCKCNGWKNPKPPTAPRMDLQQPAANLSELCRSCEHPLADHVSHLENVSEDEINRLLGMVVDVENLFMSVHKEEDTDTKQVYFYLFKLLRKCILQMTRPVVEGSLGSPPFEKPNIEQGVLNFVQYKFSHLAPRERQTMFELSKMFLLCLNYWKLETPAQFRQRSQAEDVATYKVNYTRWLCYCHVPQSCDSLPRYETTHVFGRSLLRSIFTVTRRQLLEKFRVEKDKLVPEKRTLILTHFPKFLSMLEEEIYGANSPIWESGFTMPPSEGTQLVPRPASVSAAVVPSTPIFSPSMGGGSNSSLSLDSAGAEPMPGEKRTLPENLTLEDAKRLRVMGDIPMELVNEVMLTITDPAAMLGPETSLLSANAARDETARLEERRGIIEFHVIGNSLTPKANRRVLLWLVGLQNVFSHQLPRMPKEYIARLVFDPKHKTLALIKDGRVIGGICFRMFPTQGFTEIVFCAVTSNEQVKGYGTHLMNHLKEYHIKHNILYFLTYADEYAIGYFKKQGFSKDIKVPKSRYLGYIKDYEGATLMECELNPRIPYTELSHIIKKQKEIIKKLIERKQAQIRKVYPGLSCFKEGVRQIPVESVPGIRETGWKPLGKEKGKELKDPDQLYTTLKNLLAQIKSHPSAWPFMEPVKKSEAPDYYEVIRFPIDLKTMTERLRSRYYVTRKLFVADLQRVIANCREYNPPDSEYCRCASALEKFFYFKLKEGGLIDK
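Titration-based screen in which CoA formation is detected via maleimide probe ThioGlo1 (50uM) turning fluorescent on thiol reaction; substrates H3(1-25) 75uM and acetyl-CoA 70uM, GCN5L2 20nM, 20 min incubation at room temperature.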
POLI cherry-pick = Human Pol iota inhibitor confirmatory assay. AID 720496. shares compounds with Pol kappa inh-1. Pol iota primer extension, TAMRA/BHQ fluorescence. Potency, µM, usual class: inhibitors. 1,500 tested, 77% active
Pol kappa inh-2 = Pol kappa (human) inhibition, cherry-pick confirmation | purified Pol-kappa, fluorescent strand-displacement substrate | AID 720501 | Potency, µM, actives largely listed as inhibitors | 920 tested, 76% active | shares compounds with Pol eta inh-1
Pol eta inh-2 = confirmation of human DNA polymerase eta inhibitors; shares compounds with Pol eta inh-1; 2,600 tested, 64% active; Potency, µM, actives largely listed as inhibitors; Pol eta primer extension, TAMRA/BHQ fluorescence, 10 min; AID 720502
Starred values were filed as active, the others as inactive; [ ] = another dose, or the depositor's remark. Calls come from the whole dose curve; as a rule, active = well fitted inhibition curve with a large enough effect; inconclusive = small, poorly fitted or top-dose-only effect, or another doubt; inactive = no such curve, though single readings can be large or run the other way. Potency is the fitted concentration of half-maximal effect.

`O=C(O)C1Nc2c(Cl)cc(Cl)c(Cl)c2C2C=CCC12` (stereo not given) gave Pol eta inh-1 14µM*, Pol kappa inh-1 28µM*, POLI inh 10µM*, GLS inhibitor inconclusive, POLI cherry-pick 21* and Pol eta inh-2 24*.
Screening COc1ccc(S(=O)(=O)Nc2cc(Sc3ncn[nH]3)c(O)c3ccccc23)cc1 returned Pol kappa inh-1 inconclusive, POLI inh 5µM*, Pol beta inh 22µM*, GCN5L2 inh inconclusive, POLI cherry-pick 42* and Pol eta inh-2 inconclusive.
For CCc1nn2c(=O)cc(COc3ccc(/C=C4\C(=N)N5N=C(C)SC5=NC4=O)cc3)nc2s1 the results were Pol eta inh-1 7.1µM*, Pol kappa inh-1 79µM*, POLI inh inconclusive, GLS inhibitor -4%, Pol beta inh 35µM*, GCN5L2 inh inconclusive, POLI cherry-pick 34*, Pol kappa inh-2 19* and Pol eta inh-2 48*.
For CC[n+]1cccc(Br)c1 the results were Pol kappa inh-1 -3% and POLI inh 3%.
Screening O=C1NC(=Nc2ccccc2)S/C1=C\c1cccs1 returned Pol eta inh-1 52%, Pol kappa inh-1 -9%, POLI inh inconclusive, GLS inhibitor 17%, Pol beta inh inconclusive and GCN5L2 inh -19%.
`O=C(O)c1cc2cc(S(=O)(=O)O)ccc2cc1O` gave Pol eta inh-1 -1%, Pol kappa inh-1 -8%, POLI inh -11% and GLS inhibitor -7%.
CN(Cc1ccco1)c1ncnc2ccc(-c3ccoc3)cc12 was read as Pol eta inh-1 -26%, Pol kappa inh-1 inconclusive, POLI inh 28µM*, GLS inhibitor -4%, GCN5L2 inh -23%, POLI cherry-pick 17*, Pol kappa inh-2 17* and Pol eta inh-2 38*.
For C=CCn1c(O)c(N=NC(=O)CNC(=O)/C=C/c2ccco2)c2ccccc21 the results were Pol eta inh-1 50µM*, Pol kappa inh-1 inconclusive, POLI inh 28µM*, GLS inhibitor -21%, Pol beta inh 14µM*, GCN5L2 inh -14%, POLI cherry-pick 38* and Pol eta inh-2 76*.
`CN(C)c1ccc(/C=C/c2c(Br)cnc3ccccc23)cc1` gave Pol kappa inh-1 -4% and POLI inh -10%.
For OCCCNC(=S)Nc1ccc2nc(-c3ccccn3)c(-c3ccccn3)nc2c1 the results were Pol eta inh-1 8%, Pol kappa inh-1 -3%[60.1 µM], POLI inh inconclusive, GLS inhibitor 44%, Pol beta inh 8% and GCN5L2 inh -6%.
Cc1c(C(=O)Nc2cccc(Cl)c2)oc2ccc(S(=O)(=O)N(C)C3CCCCC3)cc12 was read as Pol eta inh-1 -13%, Pol kappa inh-1 -6%[60.1 µM], POLI inh 27%, GLS inhibitor 4%, Pol beta inh 6% and GCN5L2 inh -8%.
